Measured values reported in PubChem BioAssay (EPA / NIEHS).
Where a structure was tested more than once in an assay, its records may differ in their call. Activity calls are given as the source filed them. The calls were made as follows: active = hit-call score of the fitted dose curve at least 0.9, where 1 is the maximum; inactive = score below 0.9.

Key:
[1] = BSK_hDFCGF_SRB: Viability Assessment in the BioMAP Diversity Plus: hDFCGF Assay (AID 2283061); conditions: primary human foreskin fibroblasts;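 also: cells exposed to compound for 24 h before the read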
Outline: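 Viability was read as total protein: after 10% TCA fixation, wells were stained with 0.1% sulforhodamine B and read at 560 nm. Primary human foreskin fibroblasts were dosed for 24 h, with bidirectional fitting versus DMSO.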

[2] = read-out: TIMP metallopeptidase inhibitor 1 (TIMP1), TIMP1 (gene 7076); experiment: BSK_hDFCGF_TIMP1: BioMAP Diversity Plus: hDFCGF Assay for TIMP metallopeptidase inhibitor 1 (TIMP1) Biomarker Activity (AID 2283062); conditions: primary human foreskin fibroblasts; actives raise or lower the signal
Outline: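 TIMP-1 measured by ELISA 24 h after chemical dosing of primary human skin fibroblasts, with gain or loss fitted relative to DMSO. Parallel SRB staining (560 nm) monitored overt cytotoxicity.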

[3] = read-out: Monokine induced gamma interferon (MIG), CXCL9 (gene 4283); experiment: BSK_hDFCGF_MIG: BioMAP Diversity Plus: hDFCGF Assay for Monokine induced gamma interferon (MIG) Biomarker Activity (AID 2283063); conditions: primary human foreskin fibroblasts; actives raise or lower the signal
Outline: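 Human primary foreskin fibroblasts in the hDFCGF system, exposed to test chemical for 24 h; MIG measured by ELISA. Bidirectional curve fitting against DMSO negative control as activity baseline.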

[4] = read-out: Matrix Metallopeptidase 1 (MMP1), MMP1 (gene 4312); experiment: BSK_hDFCGF_MMP1: BioMAP Diversity Plus: hDFCGF Assay for Matrix Metallopeptidase 1 (MMP1) Biomarker Activity (AID 2283064); conditions: primary human foreskin fibroblasts; actives raise or lower the signal
Outline: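 MMP1 levels quantified by ELISA 24 h after dosing human dermal fibroblast cultures, with parallel SRB total-protein staining for overt cytotoxicity. Data fitted in both directions against DMSO baseline.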

[5] = read-out: Vascular cell adhesion molecule 1 (VCAM1), VCAM1 (gene 7412); experiment: BSK_hDFCGF_VCAM1: BioMAP Diversity Plus: hDFCGF Assay for Vascular cell adhesion molecule 1 (VCAM1) Biomarker Activity (AID 2283065); conditions: primary human foreskin fibroblasts; actives raise or lower the signal
Outline: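 ELISA readout of VCAM-1 on human dermal fibroblast primary cultures, 24 h after chemical exposure. Gain or loss of signal fitted in both directions against DMSO baseline.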

[6] = read-out: Plasminogen activator inhibitor-1 (PAI1), SERPINE1 (gene 5054); experiment: BSK_hDFCGF_PAI1: BioMAP Diversity Plus: hDFCGF Assay for Plasminogen activator inhibitor-1 (PAI1) Biomarker Activity (AID 2283066); conditions: primary human foreskin fibroblasts; actives raise or lower the signal
Outline: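 Human skin fibroblast cultures receive chemical for 24 h before PAI-1 is measured by ELISA; signal changes are fitted bidirectionally against DMSO-treated wells.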

[7] = read-out: Intercellular Adhesion Molecule 1 (ICAM1), ICAM1 (gene 3383); experiment: BSK_KF3CT_ICAM1: BioMAP Diversity Plus: KF3CT Assay for Intercellular Adhesion Molecule 1 (ICAM1) Biomarker Activity (AID 2283067); conditions: primary human keratinocytes with fibroblasts; actives raise or lower the signal
Outline: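 Cell-surface ICAM-1 was measured by ELISA 24 h after dosing primary human skin keratinocytes co-cultured with fibroblasts. Parallel SRB staining tracked overt cytotoxicity. Gain or loss of signal was fitted relative to DMSO.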

[8] = read-out: Interferon-gamma inducible Protein 10 (IP10), CXCL10 (gene 3627); experiment: BSK_KF3CT_IP10: BioMAP Diversity Plus: KF3CT Assay for Interferon-gamma inducible Protein 10 (IP10) Biomarker Activity (AID 2283068); conditions: primary human keratinocytes with fibroblasts; actives raise or lower the signal
Outline: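 KF3CT co-culture (keratinocytes + foreskin fibroblasts), 24 h compound, IP-10 by ELISA; bidirectional fit vs DMSO baseline.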

[9] = BSK_KF3CT_SRB: Viability Assessment in the BioMAP Diversity Plus: KF3CT Assay (AID 2283069); conditions: primary human keratinocytes with fibroblasts;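 also: total protein by sulforhodamine B staining as a cytotoxicity measure; read 24 h after compound addition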
Outline: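 Cytotoxicity was gauged by SRB staining (0.1% SRB, 10% TCA fixation, 560 nm) of parallel cultures at 24 h. The cells were primary human skin keratinocytes co-cultured with fibroblasts, and activity was fitted in both directions against DMSO.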

[10] = read-out: Interleukin-1 alpha (IL1a), IL1A (gene 3552); experiment: BSK_KF3CT_IL1a: BioMAP Diversity Plus: KF3CT Assay for Interleukin-1 alpha (IL1a) Biomarker Activity (AID 2283070); conditions: primary human keratinocytes with fibroblasts; actives raise or lower the signal
Outline: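 IL-1a was detected by ELISA 24 h after chemical treatment of a co-culture of human skin keratinocytes and foreskin fibroblasts. Gain or loss of signal was fitted against the DMSO baseline.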

[11] = read-out: TIMP metallopeptidase inhibitor 2 (TIMP2), TIMP2 (gene 7077); experiment: BSK_KF3CT_TIMP2: BioMAP Diversity Plus: KF3CT Assay for TIMP metallopeptidase inhibitor 2 (TIMP2) Biomarker Activity (AID 2283071); conditions: primary human keratinocytes with fibroblasts; actives raise or lower the signal
Outline: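 Measurements come from ELISA detection of TIMP-2 at 24 hours in a dosed human keratinocyte and foreskin fibroblast co-culture. DMSO serves as negative control and baseline.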

[12] = read-out: Transforming growth factor beta 1 (TGFb1), TGFB1 (gene 7040); experiment: BSK_KF3CT_TGFb1: BioMAP Diversity Plus: KF3CT Assay for Transforming growth factor beta 1 (TGFb1) Biomarker Activity (AID 2283072); conditions: primary human keratinocytes with fibroblasts; actives raise or lower the signal
Outline: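 TGF-b1 ELISA on a 24 h dosed co-culture of human keratinocytes and foreskin fibroblasts; cytotoxicity tracked in parallel cultures by SRB staining.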

[13] = read-out: C-C motif chemokine 2 (Homo sapiens) (UniProt P13500); experiment: BSK_KF3CT_MCP1: BioMAP Diversity Plus: KF3CT Assay for Monocyte Chemoattractant Protein 1 (MCP1/CCL2) Biomarker Activity (AID 2283073); conditions: primary human keratinocytes with fibroblasts; actives raise or lower the signal
Outline: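 ELISA read-out of MCP-1, 24 h post-dose, in primary human skin keratinocytes co-cultured with fibroblasts. Parallel SRB staining monitors cytotoxicity; changes fitted both directions relative to DMSO.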

[14] = read-out: Matrix Metallopeptidase 9 (MMP9), MMP9 (gene 4318); experiment: BSK_KF3CT_MMP9: BioMAP Diversity Plus: KF3CT Assay for Matrix Metallopeptidase 9 (MMP9) Biomarker Activity (AID 2283074); conditions: primary human keratinocytes with fibroblasts; actives raise or lower the signal
Outline: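 MMP-9 quantified by ELISA after 24 h chemical treatment of primary human skin keratinocyte/fibroblast co-cultures; gain or loss fitted against DMSO, with parallel SRB staining (0.1% SRB, 560 nm) for overt cytotoxicity.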

[15] = read-out: urokinase plasminogen activator (uPA), PLAU (gene 5328); experiment: BSK_KF3CT_uPA: BioMAP Diversity Plus: KF3CT Assay for urokinase plasminogen activator (uPA) Biomarker Activity (AID 2283075); conditions: primary human keratinocytes with fibroblasts; actives raise or lower the signal
Outline: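 ELISA read-out of uPA 24 h after dosing human skin keratinocytes co-cultured with foreskin fibroblasts. Signal change fitted both ways relative to DMSO; sulforhodamine B on parallel cultures marks overt cytotoxicity.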

CD40, CD40 (gene 958) = experiment: BSK_LPS_CD40: BioMAP Diversity Plus: LPS Assay for CD40 Biomarker Activity (AID 2283076); conditions: primary human HUVEC with PBMC; actives raise or lower the signal
Outline: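 In the LPS system of human endothelial cells with peripheral blood mononuclear cells, CD40 levels were read by ELISA 24 h post-treatment. Signal changes in either direction were fitted against the DMSO baseline, with parallel SRB protein staining.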

[16] = read-out: E-selectin (Homo sapiens) (UniProt P16581); experiment: BSK_LPS_Eselectin: BioMAP Diversity Plus: LPS Assay for Eselectin Biomarker Activity (AID 2283077); conditions: primary human HUVEC with PBMC; actives raise or lower the signal
Outline: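 E-selectin ELISA on LPS-stimulated endothelial cell/PBMC co-cultures, read 24 h post-treatment; gains and losses fitted against DMSO. Parallel SRB staining (0.1% SRB after 10% TCA fixation, 560 nm) flags overt cytotoxicity.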

[17] = read-out: Interleukin-8 (IL8), CXCL8 (gene 3576); experiment: BSK_LPS_IL8: BioMAP Diversity Plus: LPS Assay for Interleukin-8 (IL8) Biomarker Activity (AID 2283078); conditions: primary human HUVEC with PBMC; actives raise or lower the signal
Outline: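 ELISA read-out of IL-8 after 24 h chemical treatment of LPS-activated endothelial/PBMC human primary co-cultures. Changes either up or down relative to DMSO; overt cytotoxicity checked by sulforhodamine B staining in parallel wells.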

[18] = BSK_LPS_SRB: Viability Assessment in the BioMAP Diversity Plus: LPS Assay (AID 2283079); conditions: primary human HUVEC with PBMC;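 also: total protein by sulforhodamine B absorbance as a cytotoxicity measure; measured one day after compound addition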
Outline: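 SRB viability endpoint: cells fixed with 10% TCA, stained with 0.1% SRB, read at 560 nm, 24 h post-dose. HUVEC/PBMC co-culture; signal change in either direction scored relative to DMSO.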

[19] = read-out: Interleukin-1 alpha (IL1a), IL1A (gene 3552); experiment: BSK_LPS_IL1a: BioMAP Diversity Plus: LPS Assay for Interleukin-1 alpha (IL1a) Biomarker Activity (AID 2283080); conditions: primary human HUVEC with PBMC; actives raise or lower the signal
Outline: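 Readout is IL-1a level by ELISA, 24 h post-dose, fitted as gain or loss relative to DMSO. System: LPS-activated human primary co-culture of vascular endothelium and peripheral blood mononuclear cells, with parallel SRB total-protein cytotoxicity.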

Measured: AC50

Chain of E-selectin (Homo sapiens) (P16581 whole entry, looked up): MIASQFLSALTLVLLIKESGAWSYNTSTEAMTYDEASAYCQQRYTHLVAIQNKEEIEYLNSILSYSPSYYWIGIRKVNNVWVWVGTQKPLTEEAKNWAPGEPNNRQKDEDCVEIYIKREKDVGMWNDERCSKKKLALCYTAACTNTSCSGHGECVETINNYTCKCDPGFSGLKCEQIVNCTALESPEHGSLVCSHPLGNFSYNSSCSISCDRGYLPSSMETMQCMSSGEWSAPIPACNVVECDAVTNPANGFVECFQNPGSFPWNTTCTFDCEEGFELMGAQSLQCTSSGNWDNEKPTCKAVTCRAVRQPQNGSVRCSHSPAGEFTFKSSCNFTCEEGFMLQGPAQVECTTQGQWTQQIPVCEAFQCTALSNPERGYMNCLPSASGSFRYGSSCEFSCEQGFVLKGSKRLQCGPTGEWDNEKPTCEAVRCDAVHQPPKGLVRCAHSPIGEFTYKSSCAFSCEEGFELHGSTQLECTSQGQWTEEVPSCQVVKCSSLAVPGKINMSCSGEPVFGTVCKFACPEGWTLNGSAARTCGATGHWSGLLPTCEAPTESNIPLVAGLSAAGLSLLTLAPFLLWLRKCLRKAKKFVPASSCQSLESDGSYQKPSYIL

O=C(O)c1cccc(C(=O)O)c1
active: [13] 0.323 µM
inactive: all other assays above

COCc1nnc(-c2ccc[n+]([O-])c2)n1-c1c(Cl)c(Cl)cc2[nH]c(=O)c(=O)[nH]c12
inactive: all assays above

C[Si](C)(C)C(F)(F)C(F)(F)C(F)(F)F
inactive: [1] | [2] | [3] | [5] | [6] | [7] | [8] | [9] | [10] | [11] | [13] | [14] | [15] | CD40, CD40 (gene 958) | [16] | [17] | [18] | [19]
active: [1] 30 µM

CCCOc1ccc(S(=O)(=O)N2CCN(CC)CC2)cc1-c1nc2c(CC)n(Cc3ccccn3)nc2c(=O)[nH]1
inactive: all assays above

CC[C@H](C)C(=O)O[C@H]1C[C@H](O)C=C2C=C[C@H](C)[C@H](CC[C@@H](O)C[C@@H](O)CC(=O)O)[C@H]21
inactive: all assays above

CC(=O)c1ccccc1
inactive: all assays above

OC[C@H]1O[C@@H]2O[C@H]3[C@H](O)[C@@H](O)[C@@H](O[C@H]4[C@H](O)[C@@H](O)[C@@H](O[C@H]5[C@H](O)[C@@H](O)[C@@H](O[C@H]6[C@H](O)[C@@H](O)[C@@H](O[C@H]7[C@H](O)[C@@H](O)[C@@H](O[C@H]1[C@H](O)[C@H]2O)O[C@@H]7CO)O[C@@H]6CO)O[C@@H]5CO)O[C@@H]4CO)O[C@@H]3CO
inactive: all assays above

Cc1ncc([C@@H](CCCCCCc2ccc3c(n2)NCCC3)CC(=O)O)cn1
inactive: all assays above

CNC(C)=O
inactive: all assays above

CCOC(N)=O
inactive: all assays above

OCC(CO)(CO)CO
inactive: all assays above

CCCCCCCC1CCC(=O)O1 (centres undefined)
inactive: all assays above

NC(=O)NN=Cc1ccc([N+](=O)[O-])o1
inactive: all assays above
